# From the supplement of paper PMC9023506
# Structures can show the parent of a compound that is named as a salt.
# How the values were obtained:
# Settings in all cases: 10 µM; exposure time: 3 h pre-incubation + 3 h imaging
# [1] = test system: Danio rerio larvae (5 dpf); test: habituation to 1-s acoustic pulses, difference vs DMSO (percentage points (treated minus DMSO)); higher = more of the behaviour than the DMSO vehicle control
# Procedure, shortened: (§1)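 Library drugs were diluted 1000× from DMSO stocks into egg water to reach 10 µM and applied to 5-dpf wild-type zebrafish larvae in 96-well ProxiPlates, 48 larvae per drug. The larvae stayed exposed for 3 h before imaging and for the 3 h of imaging at 28.5 °C. Behaviour scores, given in percentage points, are the treated mean minus the vehicle mean for movement and upper-half location.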
# [2] = test system: Danio rerio larvae (5 dpf); test: optomotor response to blue moving lines, difference vs DMSO (percentage points (treated minus DMSO)); higher = more of the behaviour than the DMSO vehicle control
# Procedure, shortened: as §1
# [3] = test system: Danio rerio larvae (5 dpf); test: optomotor response to green moving lines, difference vs DMSO (percentage points (treated minus DMSO)); higher = more of the behaviour than the DMSO vehicle control
# Procedure, shortened: as §1
# [4] = test system: Danio rerio larvae (5 dpf); test: optomotor response to fast red moving lines, difference vs DMSO (percentage points (treated minus DMSO)); higher = more of the behaviour than the DMSO vehicle control
# Procedure, shortened: as §1
# [5] = test system: Danio rerio larvae (5 dpf); test: excitability to 1-s acoustic pulses, difference vs DMSO (percentage points (treated minus DMSO)); higher = more of the behaviour than the DMSO vehicle control
# Procedure, shortened: as §1
# [6] = test system: Danio rerio larvae (5 dpf); test: activity during period 15 (no stimuli), difference vs DMSO (percentage points (treated minus DMSO)); higher = more of the behaviour than the DMSO vehicle control
# Procedure, shortened: as §1
# [7] = test system: Danio rerio larvae (5 dpf); test: optomotor response to red moving lines, difference vs DMSO (percentage points (treated minus DMSO)); higher = more of the behaviour than the DMSO vehicle control
# Procedure, shortened: as §1
# [8] = test system: Danio rerio larvae (5 dpf); test: startle response to 20-s acoustic pulses, difference vs DMSO (percentage points (treated minus DMSO)); higher = more of the behaviour than the DMSO vehicle control
# Procedure, shortened: as §1
compound,measurement,setting,value
CCc1ccc(CCOc2ccc(CC3SC(=O)NC3=O)cc2)nc1 (configuration not stated) [Pioglitazone hydrochloride],habituation to 1-s acoustic pulses,[1],0.476
same,optomotor response to blue moving lines,[2],-1.78
same,optomotor response to green moving lines,[3],-7.6
same,optomotor response,[4],-6.55
CC(=O)Oc1ccccc1C(=O)O [Aspirin],excitability to 1-s acoustic pulses,[5],10.2
same,optomotor response to blue moving lines,[2],2.57
same,optomotor response to green moving lines,[3],-12.5
same,optomotor response,[4],-7.85
C=CC(=O)N1CCC[C@@H](n2nc(-c3ccc(Oc4ccccc4)cc3)c3c(N)ncnc32)C1 [Ibrutinib],activity during period 15,[6],-4.55
same,optomotor response to blue moving lines,[2],6.42
same,optomotor response,[4],-0.957
CCN(Cc1ccncc1)C(=O)C(CO)c1ccccc1 (configuration not stated) [Tropicamide],activity during period 15,[6],6.31
same,optomotor response to blue moving lines,[2],0.00192
same,optomotor response to green moving lines,[3],-4.16
CC(C)N(CCCCOCC(=O)NS(C)(=O)=O)c1cnc(-c2ccccc2)c(-c2ccccc2)n1 [Selexipag],excitability to 1-s acoustic pulses,[5],5.77
same,activity during period 15,[6],6.35
same,optomotor response to blue moving lines,[2],-1.72
same,optomotor response to green moving lines,[3],-4.69
CC[C@H]1OC(=O)[C@H](C)[C@@H](O[C@H]2C[C@@](C)(OC)[C@@H](O)[C@H](C)O2)[C@H](C)[C@@H](O[C@@H]2O[C@H](C)C[C@H](N(C)C)[C@H]2O)[C@](C)(O)C[C@@H](C)CN(C)[C@H](C)[C@@H](O)[C@]1(C)O [Azithromycin],habituation to 1-s acoustic pulses,[1],4.52
same,excitability to 1-s acoustic pulses,[5],13
same,optomotor response to red moving lines,[7],-11.1
CCCN(CCC)S(=O)(=O)c1ccc(C(=O)O)cc1 [Probenecid],optomotor response to blue moving lines,[2],2.07
COc1cccc2c1C(=O)c1c(O)c3c(c(O)c1C2=O)C[C@@](O)(C(=O)CO)C[C@@H]3O[C@H]1C[C@H](N)[C@H](O)[C@H](C)O1 [Doxorubicin hydrochloride],optomotor response to red moving lines,[7],-1.73
same,activity during period 15,[6],-10.6
same,startle response to 20-s acoustic pulses,[8],3.62
C[C@H]1O[C@H](O[C@H]2[C@H](O)[C@@H](O)[C@@H](O[C@H]3[C@H](O)[C@@H](O)C(O)O[C@@H]3CO)O[C@@H]2CO)[C@H](O)[C@@H](O)[C@@H]1N[C@H]1C=C(CO)[C@@H](O)[C@H](O)[C@H]1O (some centres not stated) [Acarbose],optomotor response to red moving lines,[7],6
same,optomotor response to green moving lines,[3],6.59
